Screening data as filed in PubChem BioAssay.
This is a sample that favours compounds with a hit; in the whole collection about 3% have one here.
PAX8 reporter – inhibitors of PAX8 transcriptional activity in RMG-I cells; RMG-I TPO-luciferase reporter, SteadyGlo, 24 h; AID 652154; inhibition, % at 12.6 µM; 360,000 tested, 1.2% active;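 active means mean replicate inhibition at least 60% with every replicate also reaching 60%; inconclusive means only one of the two criteria is met; inactive means mean below 60% and not all replicates reaching 60%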;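 further: luciferase light reporting Pax8 driven TPO promoter activity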
EWS-Fli block – inhibitors of EWS/Fli oncoprotein transcriptional activity; 350,000 tested, 0.67% active; AID 651661; inhibition, % at 12.6 µM; A673 NR0B1-luciferase reporter, viability-normalised;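 active means mean inhibition of at least 50% after viability correction, with every replicate also passing that limit; inconclusive means mean reaches 50% but only one of two replicates passes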;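 further: firefly luciferase signal divided by Alamar Blue viability fluorescence both relative to DMSO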
MITF TRPM1 inh – inhibitors of MITF-driven TRPM1 promoter in melanoma cells; inhibition, % at 12.5 µM; SK-MEL-5 TRPM1 promoter luciferase, 24 h; 330,000 tested, 0.83% active;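 active means mean inhibition across replicates of 60% or more, whatever share of single replicates reaches that level; inconclusive means some that reach 60%, reason not given; inactive means mean inhibition across replicates below 60%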
Shn3 3UTR inh – reduces Shn3 3'UTR luciferase signal in osteoblasts; inhibition, % at 12.5 µM; 360,000 tested, 0.52% active; Clone20 osteoblast Shn3 3'UTR firefly luciferase, 24 h;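 active means mean inhibition of at least 75% with every replicate also reaching 75%; inconclusive means mean inhibition at least 75% but some replicate below; inactive means mean inhibition below 75%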
Peg3 prom inh-1 – inhibitors of Peg3 promoter; 360,000 tested, 1.7% active; inhibition, % at 20 µM; HeLa PEG-Prom luciferase reporter, luminescence, overnight;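 active means inhibition of at least 50% at 20 µM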
ABHD5 PLIN5 PPI – inhibitors of human ABHD5-perilipin-5 interaction; Split G. princeps luciferase complementation, luminescence, 4 h; inhibition, % at 4 µM; 360,000 tested, 0.78% active;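 active means inhibition above the mean inhibition across every tested compound plus 3 SD, cut at about 22% in these data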
Peg3 prom inh-2 – Peg3 promoter inhibition confirmation | 1,300 tested, 84% active | HeLa PEG-Prom luciferase reporter, luminescence, overnight | shares compounds with Peg3 prom inh-1 | inhibition, % at 20 µM;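 active means at 20 µM dose, 40% or more inhibition averaged across four replicates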
ABHD5 PLIN5 conf – confirmation of human ABHD5-PLIN5 interaction inhibitors | shares compounds with ABHD5 PLIN5 PPI | biochemical ABHD5-PLIN5 interaction, luminescence | inhibition, % at 4 µM | 2,200 tested, 67% active; in the data active means inhibition above about 23%
HNF4 counter – active in HNF4 split-luciferase counter-screen for ABHD5-PLIN5 inhibitors. shares compounds with ABHD5 PLIN5 PPI. HNF4 dimerization, luminescence, biochemical. inhibition, % at 4 µM. 2,200 tested, 77% active;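 active means mean inhibition across replicate wells exceeding the computed hit threshold, cut at about 13% in these data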;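 further: light from luciferase halves that rejoin when HNF4 fusion proteins dimerize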
Target sequence (P41235 whole entry, looked up, the tested form may be a part): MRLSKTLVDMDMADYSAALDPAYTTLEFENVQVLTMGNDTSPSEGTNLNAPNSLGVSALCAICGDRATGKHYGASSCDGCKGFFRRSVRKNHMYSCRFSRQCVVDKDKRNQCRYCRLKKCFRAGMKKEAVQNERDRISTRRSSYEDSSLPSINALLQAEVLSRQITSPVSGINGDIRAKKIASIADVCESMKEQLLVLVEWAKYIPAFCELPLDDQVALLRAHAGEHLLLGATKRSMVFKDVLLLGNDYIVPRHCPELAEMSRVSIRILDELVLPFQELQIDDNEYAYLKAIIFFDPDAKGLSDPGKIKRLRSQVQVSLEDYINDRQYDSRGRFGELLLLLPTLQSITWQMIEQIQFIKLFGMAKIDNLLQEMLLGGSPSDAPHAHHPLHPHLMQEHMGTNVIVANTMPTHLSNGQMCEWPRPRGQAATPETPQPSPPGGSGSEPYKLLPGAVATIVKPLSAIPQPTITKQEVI
DNA binding – binds DNA displacing acridine orange; shares compounds with EWS-Fli block; salmon sperm DNA acridine orange fluorescence polarization; AC35, µM (highest dose often 68 µM); 640 tested, 2% active; AID 720586;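 active means fitted curve reaches a 35% signal fall AC35 below twice the sample's top valid tested dose, actives reach about 48 µM in these data; inactive means the rest, including activity in the rising direction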;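 further: lower polarization ratio signals compound binding to DNA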
Of the large screens only hits and unclear results are named; the others gave an inactive call (follow-up assays come after a bar, where shown).

COc1ccc(NC(=O)Nc2ccc3c(c2)CC(=O)N([C@H](C)CO)C[C@@H](C)[C@H](CN(C)S(=O)(=O)c2ccc(F)cc2)O3)cc1	none (no result: MITF TRPM1 inh, Shn3 3UTR inh, Peg3 prom inh-1, ABHD5 PLIN5 PPI)
CCN1C(=O)S/C(=C/c2ccsc2)C1=O	none (no result: EWS-Fli block)
CCCCP(=O)(CCCC)CCP(=O)(c1ccccc1)c1ccccc1	none
Cc1nn(-c2cccc(C(F)(F)F)c2)c(Cl)c1/C=N/Nc1cccc(C(=O)O)c1	none
COc1ccc(C(=O)CN2C(=O)c3ccccc3S2(=O)=O)cc1	PAX8 reporter 92.7, EWS-Fli block 87.5, Peg3 prom inh-1 98.0 (no result: MITF TRPM1 inh) | Peg3 prom inh-2 83.8 | DNA binding inactive
Cc1ccc(/C=C2\SC(=S)N(CCCC(=O)NNC(=O)c3ccccc3O)C2=O)cc1	PAX8 reporter 63.7, EWS-Fli block 82.2, Shn3 3UTR inh 87.2, Peg3 prom inh-1 80.1 (no result: MITF TRPM1 inh) | Peg3 prom inh-2 81.6 | DNA binding inactive
COc1ccccc1N1CCN(C(=O)CCn2c(=O)[nH]c3ccccc3c2=O)CC1	none (no result: EWS-Fli block)
CC(C)CCC(O)(c1ccccc1)C(CN1CCOCC1)c1ccccc1 (stereo not given)	none
CC1(C)Oc2cc3oc(-c4cc(O)cc(O)c4)cc3cc2CC1O (stereo not given)	EWS-Fli block 75.8, Peg3 prom inh-1 59.0 (no result: PAX8 reporter) | Peg3 prom inh-2 65.5 | DNA binding inactive
O=C(C1CCN(S(=O)(=O)c2ccc(Cl)cc2)CC1)N1CCC1	ABHD5 PLIN5 PPI 51.8 | ABHD5 PLIN5 conf inactive | HNF4 counter inactive
Cc1ccsc1/C=N/Nc1cccc(C(=O)O)c1	PAX8 reporter 90.5, EWS-Fli block 66.3, MITF TRPM1 inh 95.7, Peg3 prom inh-1 85.9 | Peg3 prom inh-2 73.7 | DNA binding inactive
CCCN1CCc2c(sc(NC(=O)c3ccc(S(=O)(=O)N(C)c4ccccc4)cc3)c2C(N)=O)C1	none (no result: PAX8 reporter, EWS-Fli block)
Nc1ccc2c(c1)OC1(CCCC1)O2	EWS-Fli block 68.2, MITF TRPM1 inh 61.9, Peg3 prom inh-1 77.3 | Peg3 prom inh-2 55.6 | DNA binding inactive
COc1cccc(S(=O)(=O)N(C)C[C@H]2OCc3ccccc3-c3ccccc3C(=O)N([C@H](C)CO)C[C@H]2C)c1	none (no result: MITF TRPM1 inh, Shn3 3UTR inh, Peg3 prom inh-1, ABHD5 PLIN5 PPI)
C[C@@H]1CN([C@H](C)CO)C(=O)c2cc(NS(=O)(=O)c3cn(C)cn3)ccc2O[C@@H](C)CCCCO[C@H]1CN(C)S(=O)(=O)c1ccc(Cl)cc1	none (no result: MITF TRPM1 inh, Shn3 3UTR inh, Peg3 prom inh-1, ABHD5 PLIN5 PPI)
C[C@H]1CN([C@@H](C)CO)C(=O)c2cccc(NC(=O)Nc3ccc(C(F)(F)F)cc3)c2O[C@@H]1CN(C)Cc1ccncc1	none (no result: MITF TRPM1 inh, Shn3 3UTR inh, Peg3 prom inh-1, ABHD5 PLIN5 PPI)
CC(C)N1C/C(=C/c2ccsc2)C(=O)/C(=C/c2ccsc2)C1	EWS-Fli block 71.9, MITF TRPM1 inh 100.8, Peg3 prom inh-1 103.3, ABHD5 PLIN5 PPI 28.1 | Peg3 prom inh-2 inactive | ABHD5 PLIN5 conf 85.1 | HNF4 counter 77.6 | DNA binding inactive
Oc1c(Cl)cc(Cl)c2cccnc12	EWS-Fli block 54.2, Peg3 prom inh-1 64.2 | Peg3 prom inh-2 66.3 | DNA binding inactive
O=C(CCCN1C(=O)/C(=C/c2ccccc2Cl)SC1=S)NNC(=O)c1ccc(Cl)cc1	EWS-Fli block 73.5, Peg3 prom inh-1 63.8 | Peg3 prom inh-2 44.7 | DNA binding inactive
CN(C)CC1CCC/C(=C\c2ccc(OC(=O)c3ccc(Cl)cc3)cc2)C1=O (stereo not given)	EWS-Fli block 58.9, MITF TRPM1 inh 91.5, Peg3 prom inh-1 105.2 (no result: PAX8 reporter) | Peg3 prom inh-2 100.1 | DNA binding inactive
COc1ccc(C(=O)Nc2cc(C)nn2-c2nc3ccccc3[nH]2)c(OC)c1	none
Cc1ccc2oc(/N=C(\N)NC(=O)C(C)(C)C)nc2c1	EWS-Fli block 85.2, MITF TRPM1 inh 71.6, Peg3 prom inh-1 81.8 (no result: Shn3 3UTR inh) | Peg3 prom inh-2 85.0 | DNA binding inactive
CCSC1=NC(C)(C)C=C(/C=C/c2ccc(Cl)cc2Cl)N1	ABHD5 PLIN5 PPI 26.2 (no result: PAX8 reporter, EWS-Fli block) | ABHD5 PLIN5 conf 32.2 | HNF4 counter 33.3
CCCNC(=O)[C@H]1[C@H](CO)[C@H]2Cn3c(cccc3=O)[C@@H]1N2S(=O)(=O)c1ccccc1C	none (no result: MITF TRPM1 inh, Shn3 3UTR inh, Peg3 prom inh-1, ABHD5 PLIN5 PPI)
CC(C)(C)C(=O)Cn1ncc(N2CCOCC2)c(Cl)c1=O	none (no result: MITF TRPM1 inh)
C[C@@H]1CCCCO[C@H](CN(C)CC2CCCCC2)[C@@H](C)CN([C@H](C)CO)C(=O)c2cc(NC(=O)Nc3ccc4c(c3)OCO4)ccc2O1	none (no result: MITF TRPM1 inh, Shn3 3UTR inh, Peg3 prom inh-1, ABHD5 PLIN5 PPI)
Cc1ccc(C(=O)O/N=C(\N)c2ccccn2)cc1	PAX8 reporter 105.1, EWS-Fli block 51.9, MITF TRPM1 inh 67.4, Peg3 prom inh-1 106.5 | Peg3 prom inh-2 76.8 | DNA binding inactive
CCCn1c(C)cc(C(=O)CN2C(=O)c3ccccc3S2(=O)=O)c1C	PAX8 reporter 96.2, EWS-Fli block 81.7, Shn3 3UTR inh 82.7, Peg3 prom inh-1 89.4 (no result: MITF TRPM1 inh) | Peg3 prom inh-2 86.8 | DNA binding inactive
CC(=O)N1CCCC(c2cc(C(=O)Nc3ccccc3)no2)C1 (stereo not given)	PAX8 reporter inconclusive, EWS-Fli block 74.9, Peg3 prom inh-1 65.4 (no result: MITF TRPM1 inh) | Peg3 prom inh-2 73.3 | DNA binding inactive
Cc1cc(C)c2sc(NNC(=O)c3ccc(S(=O)(=O)N4CCc5ccccc5C4)cc3)nc2c1	PAX8 reporter 99.2, EWS-Fli block 53.9, MITF TRPM1 inh 72.3, Shn3 3UTR inh 96.4, Peg3 prom inh-1 59.4, ABHD5 PLIN5 PPI 29.6 | Peg3 prom inh-2 75.7 | DNA binding inactive
O=C(C=Cc1cccnc1)c1ccccc1	Peg3 prom inh-1 78.8, ABHD5 PLIN5 PPI 74.0 | ABHD5 PLIN5 conf 84.1 | HNF4 counter 81.3
COc1cccc(OC)c1C(=O)Nc1cc(C)nn1-c1nc2ccccc2[nH]1	EWS-Fli block 58.5, Peg3 prom inh-1 54.2 | Peg3 prom inh-2 70.8 | DNA binding inactive
COc1ccc(Nc2oc(COc3ccccc3OC)nc2C#N)cc1	EWS-Fli block 54.0, Peg3 prom inh-1 77.0 | Peg3 prom inh-2 51.4 | DNA binding inactive
Cc1cc(C)n(Cc2ccc(NC(=O)c3nn(C)cc3[N+](=O)[O-])cc2)n1	none (no result: PAX8 reporter, EWS-Fli block)
COC(=O)Cc1[nH]n(-c2nc3ccccc3s2)c(=O)c1C(C)=Nc1ccc(C)cc1	EWS-Fli block 77.4, MITF TRPM1 inh 96.6, Peg3 prom inh-1 90.6 | Peg3 prom inh-2 93.8 | DNA binding inactive
CC(C)NC(=O)c1cc(-c2cccs2)nc2ccccc12	none
O=C(Nc1ccc2nc(-c3ccccc3)[nH]c2c1)c1cccs1	none (no result: PAX8 reporter)
Cc1noc(C)c1NC(=O)Nc1ccc2c(c1)C(=O)N([C@@H](C)CO)C[C@@H](C)[C@H](CN(C)CC1CCCCC1)O2	none (no result: MITF TRPM1 inh, Shn3 3UTR inh, Peg3 prom inh-1, ABHD5 PLIN5 PPI)
Fc1cccc(F)c1/C=C/c1ccc2ccccc2n1	none (no result: EWS-Fli block)
